Laboratory results published in the supplement of paper PMC10849652.
Targets with a hit are over-represented here; the source holds about 8,800 in all. About 0.5% of all pairs of compound and target were hits. Unmarked numbers belong to inactive results.

Assays:
Experiment in all cases: log2 fold change, soluble protein after heating vs DMSO (PISA); higher = thermal stabilisation; K562 lysate, 10 uM; active = over 0.2 and 3.5 SD of the protein, either way, in both replicates (recomputed)
[1] = compound: CN1CC[C@H](c2c(O)cc(O)c3c(=O)cc(-c4ccccc4Cl)oc23)[C@H](O)C1 [alvocidib]
How it was run: (§1)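 Values give the log-two fold change in thermal stability against solvent controls, from duplicates. Crude K562 extract at 1 mg/mL protein, made by dounce homogenisation in PBS pH 7.4 with 1 mM MgCl2, was treated with 10 μM compound for 30 min. After 3 min heating across 48°C-58°C, aliquots were pooled, adjusted to 0.5% NP-40 at 4°C and centrifuged at 21,000xg for 90 min. The supernatant was measured by TMTpro 16plex LC-MS/MS with channel sums equalised.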

[2] = compound: CN1CCc2c(c3ccccc3n2Cc2ccc(C(=O)NO)cc2)C1 [Tubastatin A]
How it was run: as §1

[3] = compound: CNC(=O)C1=CC=CC=C1NC2=NC(=NC=C2Cl)NC3=C(C=C(C=C3)N4CCOCC4)OC
How it was run: as §1

[4] = compound: CNC(=O)c1ccc(Nc2ncc(C(F)(F)F)c(NCc3nccnc3N(C)S(C)(=O)=O)n2)cc1 [defactinib]
How it was run: as §1

[5] = compound: CNc1nc(-c2ccc3c(N)n[nH]c3c2)cc(N2C[C@@H](C(=O)NC3CCCCC3)CC[C@H]2C)n1
How it was run: as §1

[6] = compound: COC(=O)N[C@@H](C)CNc1nccc(-c2cn(C(C)C)nc2-c2cc(Cl)cc(NS(C)(=O)=O)c2F)n1 [encorafenib]
How it was run: as §1

[7] = compound: COC(=O)[C@H](CCSC)NC(=O)C1=C(C=C(C=C1)NC[C@H](CS)N)C2=CC=CC=C2
How it was run: as §1

[8] = compound: COc1cc(Nc2ncc3c(n2)-c2ccc(Cl)cc2C(c2c(F)cccc2OC)=NC3)ccc1C(=O)O [alisertib]
How it was run: as §1

[9] = compound: COc1cc2nc(-c3cc(F)ccc3O)nc(N[C@@H]3CNC[C@H]3C(C)(C)O)c2cc1OC
How it was run: as §1

[10] = compound: COc1cc2ncnc(Nc3ccc(F)c(Cl)c3)c2cc1OCCCN1CCOCC1 [gefitinib]
How it was run: as §1

[11] = compound: CS(=O)(=O)CCNCc1ccc(-c2ccc3ncnc(Nc4ccc(OCc5cccc(F)c5)c(Cl)c4)c3c2)o1 [lapatinib]
How it was run: as §1

[12] = compound: CS(=O)(=O)N1CCN(Cc2cc3nc(-c4cccc5[nH]ncc45)nc(N4CCOCC4)c3s2)CC1 [pictilisib]
How it was run: as §1

[13] = compound: C[C@@H](Oc1cc(-c2cnn(C3CCNCC3)c2)cnc1N)c1c(Cl)ccc(F)c1Cl [crizotinib]
How it was run: as §1

[14] = compound: C[C@H](C1=CC=C(C=C1)C(=O)NC2=C3C=CNC3=NC=C2)N
How it was run: as §1

[15] = compound: C[C@H](Nc1ncnc2nc[nH]c12)c1cc2cccc(Cl)c2c(=O)n1-c1ccccc1 [duvelisib]
How it was run: as §1

[16] = compound: Cc1cc(Nc2cc(CN3CCOCC3)c3nc(C)c(Cc4ccc(Cl)cc4F)n3n2)n[nH]1 [gandotinib]
How it was run: as §1

[17] = compound: Cc1cc(Nc2cc(N3CCN(C)CC3)nc(Sc3ccc(NC(=O)C4CC4)cc3)n2)n[nH]1 [tozasertib]
How it was run: as §1

[18] = compound: Cc1ccc(-n2nc(C(C)(C)C)cc2NC(=O)Nc2ccc(OCCN3CCOCC3)c3ccccc23)cc1 [doramapimod]
How it was run: as §1

[19] = compound: Cc1ccc(NC(=O)c2ccc(CN3CC[C@H](N(C)C)C3)c(C(F)(F)F)c2)cc1Nc1nccc(-c2cncnc2)n1 [bafetinib]
How it was run: as §1

[20] = compound: Cc1cccc(CC(=O)N2CCc3c2ccc(-c2cn(C)c4ncnc(N)c24)c3F)n1
How it was run: as §1

UniProt P99999, sequence (P99999 whole entry, looked up): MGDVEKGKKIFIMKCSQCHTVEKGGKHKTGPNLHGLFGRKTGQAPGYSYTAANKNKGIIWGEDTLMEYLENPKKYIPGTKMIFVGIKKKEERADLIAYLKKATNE
UniProt P61024, sequence (P61024 whole entry, looked up): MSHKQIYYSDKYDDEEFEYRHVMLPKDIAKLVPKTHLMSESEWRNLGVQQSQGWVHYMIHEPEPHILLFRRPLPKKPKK
UniProt P21964, sequence (P21964 whole entry, looked up): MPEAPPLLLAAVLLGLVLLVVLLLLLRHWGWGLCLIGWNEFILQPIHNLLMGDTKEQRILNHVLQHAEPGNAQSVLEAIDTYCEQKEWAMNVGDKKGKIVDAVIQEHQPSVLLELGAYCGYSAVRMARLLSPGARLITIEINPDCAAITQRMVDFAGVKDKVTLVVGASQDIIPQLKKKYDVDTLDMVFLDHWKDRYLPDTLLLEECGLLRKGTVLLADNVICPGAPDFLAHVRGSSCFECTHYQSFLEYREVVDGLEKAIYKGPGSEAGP
UniProt Q9UP83, sequence (Q9UP83 whole entry, looked up): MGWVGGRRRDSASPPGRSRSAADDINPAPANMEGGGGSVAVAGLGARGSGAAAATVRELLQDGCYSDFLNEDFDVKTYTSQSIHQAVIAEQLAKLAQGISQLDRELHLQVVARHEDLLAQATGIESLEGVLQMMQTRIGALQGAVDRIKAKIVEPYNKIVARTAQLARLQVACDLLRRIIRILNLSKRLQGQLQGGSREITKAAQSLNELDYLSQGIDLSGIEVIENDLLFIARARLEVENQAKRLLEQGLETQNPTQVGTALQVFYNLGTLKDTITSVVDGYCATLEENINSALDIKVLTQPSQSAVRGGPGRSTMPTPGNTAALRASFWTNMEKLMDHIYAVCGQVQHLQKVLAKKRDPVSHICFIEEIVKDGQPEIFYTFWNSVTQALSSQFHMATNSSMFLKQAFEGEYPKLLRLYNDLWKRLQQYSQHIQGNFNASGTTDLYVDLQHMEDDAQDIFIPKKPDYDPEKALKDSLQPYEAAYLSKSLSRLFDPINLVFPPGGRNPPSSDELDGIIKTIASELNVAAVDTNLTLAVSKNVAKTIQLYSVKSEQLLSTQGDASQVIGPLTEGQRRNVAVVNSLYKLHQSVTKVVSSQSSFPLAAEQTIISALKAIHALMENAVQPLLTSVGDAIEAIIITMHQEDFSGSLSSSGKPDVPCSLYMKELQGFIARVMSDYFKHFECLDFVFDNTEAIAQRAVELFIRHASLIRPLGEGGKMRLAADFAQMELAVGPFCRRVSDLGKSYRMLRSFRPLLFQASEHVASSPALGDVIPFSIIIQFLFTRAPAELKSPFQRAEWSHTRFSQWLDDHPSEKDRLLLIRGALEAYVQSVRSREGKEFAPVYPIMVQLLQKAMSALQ
UniProt P14868, sequence (P14868 whole entry, looked up): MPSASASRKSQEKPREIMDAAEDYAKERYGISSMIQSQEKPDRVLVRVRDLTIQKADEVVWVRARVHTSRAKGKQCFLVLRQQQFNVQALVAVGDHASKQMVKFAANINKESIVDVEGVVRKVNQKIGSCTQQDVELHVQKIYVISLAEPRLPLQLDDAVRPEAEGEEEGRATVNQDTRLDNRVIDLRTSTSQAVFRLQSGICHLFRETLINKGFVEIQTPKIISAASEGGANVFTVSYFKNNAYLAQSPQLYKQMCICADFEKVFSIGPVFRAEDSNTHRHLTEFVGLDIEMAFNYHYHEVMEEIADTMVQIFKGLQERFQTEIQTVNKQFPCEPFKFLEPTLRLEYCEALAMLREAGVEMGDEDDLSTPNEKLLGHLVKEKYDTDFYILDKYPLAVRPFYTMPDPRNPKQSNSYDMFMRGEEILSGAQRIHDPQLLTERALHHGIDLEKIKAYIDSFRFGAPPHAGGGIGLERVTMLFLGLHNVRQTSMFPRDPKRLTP
UniProt Q9H2P9, sequence (Q9H2P9 whole entry, looked up): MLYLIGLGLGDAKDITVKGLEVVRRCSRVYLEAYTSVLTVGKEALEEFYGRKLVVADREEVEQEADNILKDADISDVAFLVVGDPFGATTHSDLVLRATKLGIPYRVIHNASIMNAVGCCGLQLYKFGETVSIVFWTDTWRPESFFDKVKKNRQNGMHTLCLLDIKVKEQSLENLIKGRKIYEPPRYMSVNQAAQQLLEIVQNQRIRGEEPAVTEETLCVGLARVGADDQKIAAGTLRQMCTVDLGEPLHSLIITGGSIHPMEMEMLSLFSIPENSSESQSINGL
UniProt Q96JB2, sequence (Q96JB2 whole entry, looked up): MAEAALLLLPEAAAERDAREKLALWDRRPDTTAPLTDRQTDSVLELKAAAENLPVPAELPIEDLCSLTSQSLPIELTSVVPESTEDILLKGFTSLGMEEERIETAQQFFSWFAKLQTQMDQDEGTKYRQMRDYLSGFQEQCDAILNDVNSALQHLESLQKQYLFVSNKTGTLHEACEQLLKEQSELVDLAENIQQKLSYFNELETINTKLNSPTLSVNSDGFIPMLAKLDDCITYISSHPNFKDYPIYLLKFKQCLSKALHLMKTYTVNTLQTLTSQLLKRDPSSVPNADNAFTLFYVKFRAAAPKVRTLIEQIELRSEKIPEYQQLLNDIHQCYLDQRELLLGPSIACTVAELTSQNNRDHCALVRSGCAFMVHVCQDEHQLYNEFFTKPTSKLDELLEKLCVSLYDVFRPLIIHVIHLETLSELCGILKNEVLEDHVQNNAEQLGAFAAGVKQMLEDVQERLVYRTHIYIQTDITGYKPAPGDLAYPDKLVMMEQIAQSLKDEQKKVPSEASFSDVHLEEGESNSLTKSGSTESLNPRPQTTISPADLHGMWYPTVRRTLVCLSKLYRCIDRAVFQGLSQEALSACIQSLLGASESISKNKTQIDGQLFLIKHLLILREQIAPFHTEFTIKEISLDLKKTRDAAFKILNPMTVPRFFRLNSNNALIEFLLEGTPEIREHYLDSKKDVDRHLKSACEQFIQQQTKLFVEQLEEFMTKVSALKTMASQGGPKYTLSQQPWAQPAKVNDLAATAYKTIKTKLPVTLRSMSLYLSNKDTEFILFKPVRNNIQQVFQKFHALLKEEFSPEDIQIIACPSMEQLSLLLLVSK
UniProt Q6PJW8, sequence (Q6PJW8 whole entry, looked up): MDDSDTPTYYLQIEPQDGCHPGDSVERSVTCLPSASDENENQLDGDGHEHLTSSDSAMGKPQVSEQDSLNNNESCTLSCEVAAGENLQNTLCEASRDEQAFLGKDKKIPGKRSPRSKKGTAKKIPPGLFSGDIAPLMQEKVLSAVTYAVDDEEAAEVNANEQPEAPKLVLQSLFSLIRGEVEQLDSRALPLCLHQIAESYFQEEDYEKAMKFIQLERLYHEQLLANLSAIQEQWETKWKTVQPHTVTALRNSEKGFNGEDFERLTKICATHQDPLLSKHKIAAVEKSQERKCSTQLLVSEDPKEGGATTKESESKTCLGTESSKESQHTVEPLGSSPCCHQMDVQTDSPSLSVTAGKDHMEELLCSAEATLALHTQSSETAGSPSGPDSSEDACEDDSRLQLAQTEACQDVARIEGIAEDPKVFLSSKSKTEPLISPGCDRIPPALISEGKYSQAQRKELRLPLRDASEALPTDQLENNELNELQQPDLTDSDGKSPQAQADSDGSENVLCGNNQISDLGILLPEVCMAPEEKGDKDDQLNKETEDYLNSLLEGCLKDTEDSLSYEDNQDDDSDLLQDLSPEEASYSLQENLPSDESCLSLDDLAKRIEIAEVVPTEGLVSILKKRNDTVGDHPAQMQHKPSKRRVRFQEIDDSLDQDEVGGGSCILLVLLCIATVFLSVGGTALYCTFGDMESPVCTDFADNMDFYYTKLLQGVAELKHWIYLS
UniProt P04080, sequence (P04080 whole entry, looked up): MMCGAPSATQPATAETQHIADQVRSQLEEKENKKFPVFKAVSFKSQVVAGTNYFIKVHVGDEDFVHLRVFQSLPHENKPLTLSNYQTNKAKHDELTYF
UniProt Q8IWF6, sequence (Q8IWF6 whole entry, looked up): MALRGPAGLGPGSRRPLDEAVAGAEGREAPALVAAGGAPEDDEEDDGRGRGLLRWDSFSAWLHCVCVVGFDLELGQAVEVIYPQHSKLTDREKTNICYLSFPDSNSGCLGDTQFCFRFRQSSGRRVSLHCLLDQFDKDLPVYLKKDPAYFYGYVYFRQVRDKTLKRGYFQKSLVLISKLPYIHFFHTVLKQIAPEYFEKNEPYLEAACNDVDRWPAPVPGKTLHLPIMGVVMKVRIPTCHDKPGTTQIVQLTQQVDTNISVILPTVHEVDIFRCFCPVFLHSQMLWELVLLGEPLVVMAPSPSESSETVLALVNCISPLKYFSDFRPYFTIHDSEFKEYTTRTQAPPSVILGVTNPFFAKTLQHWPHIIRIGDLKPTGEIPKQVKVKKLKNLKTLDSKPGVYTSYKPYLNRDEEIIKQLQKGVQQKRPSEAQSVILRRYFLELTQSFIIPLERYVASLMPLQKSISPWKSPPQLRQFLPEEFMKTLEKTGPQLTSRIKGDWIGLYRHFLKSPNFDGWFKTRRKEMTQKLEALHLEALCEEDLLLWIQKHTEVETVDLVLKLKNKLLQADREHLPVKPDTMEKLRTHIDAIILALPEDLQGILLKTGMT
UniProt P17812, sequence (P17812 whole entry, looked up): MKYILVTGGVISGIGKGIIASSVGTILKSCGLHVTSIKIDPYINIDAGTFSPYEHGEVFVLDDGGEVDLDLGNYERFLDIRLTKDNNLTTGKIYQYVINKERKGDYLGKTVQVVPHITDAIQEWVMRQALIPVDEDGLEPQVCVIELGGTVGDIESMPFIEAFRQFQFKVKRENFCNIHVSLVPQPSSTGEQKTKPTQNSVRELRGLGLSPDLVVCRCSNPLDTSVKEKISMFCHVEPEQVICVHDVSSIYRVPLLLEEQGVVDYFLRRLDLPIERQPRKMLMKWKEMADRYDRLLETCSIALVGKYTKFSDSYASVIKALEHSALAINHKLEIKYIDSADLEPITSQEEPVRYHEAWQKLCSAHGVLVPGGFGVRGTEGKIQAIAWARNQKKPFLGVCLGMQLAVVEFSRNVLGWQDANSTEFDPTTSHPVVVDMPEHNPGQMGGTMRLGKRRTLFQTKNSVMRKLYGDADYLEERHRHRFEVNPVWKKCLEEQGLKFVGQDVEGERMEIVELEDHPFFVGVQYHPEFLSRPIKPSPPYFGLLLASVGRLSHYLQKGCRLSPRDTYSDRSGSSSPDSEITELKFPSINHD

Target | log2 fold change [1] | log2 fold change [2] | log2 fold change [3] | log2 fold change [4] | log2 fold change [5] | log2 fold change [6] | log2 fold change [7] | log2 fold change [8] | log2 fold change [9] | log2 fold change [10] | log2 fold change [11] | log2 fold change [12] | log2 fold change [13] | log2 fold change [14] | log2 fold change [15] | log2 fold change [16] | log2 fold change [17] | log2 fold change [18] | log2 fold change [19] | log2 fold change [20]
COG3 (UniProt Q96JB2) | -0.023 | -0.09 | 0.042 | -0.016 | -0.041 | -0.013 | -0.045 | 0.032 | -0.018 | -0.026 | -0.036 | -0.054 | -0.062 | -0.036 | 0.006 | -0.064 | 0.015 | 0.03 | 0.003 | 0.093
COG5 isoform 2 (UniProt Q9UP83) | 0.02 | -0.051 | 0.04 | -0.005 | -0.015 | -0.025 | -0.037 | -0.012 | -0.053 | 0.027 | -0.059 | -0.03 | -0.025 | 0.027 | 0.007 | -0.071 | 0.013 | -0.024 | -0.034 | 0.062
DPH5 isoform 5 (UniProt Q9H2P9) | -0.012 | 0.02 | 0.119 | -0.002 | 0.02 | -0.044 | -0.024 | -0.045 | -0.018 | 0.04 | 0.009 | 0.025 | 0.126 | -0.019 | 0.128 | 0.495 (active) | 0.005 | -0.024 | 0.143 | 0.101
CYCS (UniProt P99999) | -0.003 | 0.027 | 0.009 | 0.04 | 0.018 | -0.004 | -0.04 | -0.019 | -0.002 | 0.003 | 0.015 | -0.033 | 0.036 | -0.054 | -0.039 | 0.056 | -0.004 | -0.029 | 0.06 | -0.006
COG2 (UniProt Q14746) | -0.032 | -0.114 | -0.009 | 0.05 | 0.028 | -0.009 | 0.052 | 0.021 | -0.022 | -0.039 | -0.009 | -0.03 | -0.041 | -0.025 | 0.025 | -0.118 | 0.012 | 0.009 | -0.027 | 0.02
CKS1B (UniProt P61024) | 0.117 | -0.001 | 0.032 | 0.075 | -0.055 | 0.04 | -0.014 | -0.031 | -0.024 | 0.071 | 0.039 | 0.002 | 0.094 | 0.302 (active) | -0.045 | -0.183 | 0.047 | 0.023 | 0.068 | -0.324 (active)
DMXL1 (UniProt Q9Y485) | 0.01 | -0.014 | 0.019 | 0.024 | 0.012 | 0.055 | -0.015 | -0.031 | 0.009 | 0.038 | -0.003 | -0.014 | -0.021 | 0.001 | 0.007 | -0.028 | 0.002 | 0.039 | -0.01 | 0.026
DARS (UniProt P14868) | 0.012 | -0.119 | -0.012 | 0.012 | -0.061 | 0.028 | 0.049 | 0.038 | 0.003 | -0.014 | 0.002 | 0 | -0.033 | -0.036 | 0 | -0.081 | 0.011 | 0.015 | -0.011 | 0.008
COMT (UniProt P21964) | 0.012 | -0.162 | -0.016 | 0.016 | -0.013 | 0.028 | 0.059 | 0.022 | 0.025 | 0.013 | -0.006 | -0.007 | 0.019 | -0.052 | -0.015 | -0.008 | -0.008 | 0.038 | 0.012 | 0.01
CTPS1 (UniProt P17812) | 0.006 | -0.101 | -0.021 | 0 | -0.048 | 0.016 | 0.038 | -0.019 | -0.001 | -0.015 | -0.007 | -0.015 | -0.044 | 0.004 | -0.003 | -0.052 | -0.004 | 0.005 | 0.078 | 0.015
CSTB (UniProt P04080) | -0.051 | 0.089 | -0.023 | 0.069 | 0.011 | 0.025 | -0.011 | 0.023 | -0.042 | -0.143 | 0.05 | 0.003 | -0.059 | -0.235 | 0.025 | 0.147 | -0.01 | 0.107 | 0.012 | 0.104
DHFR (UniProt P00374) | 0.03 | -0.111 | -0.001 | 0.039 | -0.023 | 0.01 | 0.141 | 0.017 | -0.192 | 0.028 | -0.012 | -0.069 | -0.054 | 0.04 | -0.015 | -0.099 | 0.022 | 0.011 | -0.047 | -0.077
DENND6A (UniProt Q8IWF6) | -0.009 | -0.072 | -0.006 | 0.007 | 0.103 | 0.007 | -0.134 | 0.059 | -0.024 | 0.047 | -0.077 | -0.079 | 0.028 | -0.013 | -0.022 | -0.006 | -0.038 | 0.054 | -0.099 | 0.086
DGCR8 (UniProt Q8WYQ5) | 0.009 | -0.115 | -0.009 | -0.046 | 0.042 | 0.018 | 0.081 | 0.022 | 0.027 | -0.034 | -0.023 | -0.048 | 0.039 | -0.056 | -0.014 | -0.032 | -0.012 | 0.04 | -0.009 | 0.044
CNST (UniProt Q6PJW8) | 0 | -0.055 | 0.043 | 0.041 | -0.027 | 0.03 | -0.096 | -0.031 | 0.024 | 0.002 | 0.005 | 0 | 0.031 | -0.022 | -0.007 | 0.033 | 0.019 | 0.005 | 0.033 | 0.025
COG6 (UniProt Q9Y2V7) | 0.026 | -0.062 | 0.059 | -0.028 | 0.059 | -0.026 | 0.034 | 0.016 | -0.017 | 0.006 | 0.012 | -0.019 | -0.104 | -0.137 | 0.014 | -0.115 | -0.011 | 0.037 | -0.071 | 0.142
